VP16 counter: counter-screen for ROR gamma inhibitors: Gal4-VP16 reporter; Drosophila S2 Gal4-VP16 UAS-luciferase, luminescence, 20 h; Potency, µM (highest dose often 53.6 µM), for the others: at the top dose activity, negative = inhibition, most hits filed as inhibitors; actives 3.5% (n = 310,000);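 note: Gal4-VP16 expression switched on by copper sulfate through the metallothionein promoter; potency is the fitted concentration of half-maximal effect; % is set by controls: 0 for no effect and ±100 for the full control effect; nearly all actives have a fitted effect of over 50% in size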
TRPV1 agonist: agonists of human vanilloid receptor 1 (TRPV1) | activation, % at 8.33 µM | actives 0.19% (n = 320,000) | Q8NER1 | TRPV1-expressing cells, Fluo-8 calcium influx, agonist mode; in the data active = activation above about 80%; inconclusive = between about 30% and that limit; note: 0% is about no effect
Target sequence (Q8NER1 whole entry, looked up): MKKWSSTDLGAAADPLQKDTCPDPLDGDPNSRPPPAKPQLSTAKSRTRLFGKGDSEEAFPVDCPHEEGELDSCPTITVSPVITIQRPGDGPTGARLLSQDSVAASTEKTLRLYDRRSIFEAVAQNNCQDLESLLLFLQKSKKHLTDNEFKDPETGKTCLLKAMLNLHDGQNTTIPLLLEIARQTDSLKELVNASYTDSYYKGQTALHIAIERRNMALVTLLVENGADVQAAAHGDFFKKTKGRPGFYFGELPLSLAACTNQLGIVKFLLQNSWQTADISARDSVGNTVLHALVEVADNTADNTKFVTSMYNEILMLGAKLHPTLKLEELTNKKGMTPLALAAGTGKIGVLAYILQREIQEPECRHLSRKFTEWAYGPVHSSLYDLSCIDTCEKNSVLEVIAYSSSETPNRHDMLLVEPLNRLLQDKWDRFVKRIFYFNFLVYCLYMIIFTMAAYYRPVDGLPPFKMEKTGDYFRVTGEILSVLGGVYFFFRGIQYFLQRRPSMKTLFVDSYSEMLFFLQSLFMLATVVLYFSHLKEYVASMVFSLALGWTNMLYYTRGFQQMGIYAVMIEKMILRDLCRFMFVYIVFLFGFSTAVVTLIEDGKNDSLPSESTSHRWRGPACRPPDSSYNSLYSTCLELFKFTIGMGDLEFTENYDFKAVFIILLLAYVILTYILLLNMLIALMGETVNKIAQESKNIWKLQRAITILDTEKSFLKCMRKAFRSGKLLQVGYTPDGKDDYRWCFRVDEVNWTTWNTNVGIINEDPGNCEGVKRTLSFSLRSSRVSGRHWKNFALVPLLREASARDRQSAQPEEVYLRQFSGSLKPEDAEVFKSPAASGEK
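Cells expressing TRPV1 were dye-loaded with Fluo-8 and read kinetically: 10 s baseline, 3 min after compound (agonist portion), then 2 min after EC20 capsaicin (allosteric enhancer portion). Calcium-bound dye fluorescence at 480/520 nm.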
TRPV1 PAM: human TRPV1 potentiation | potentiation, % at 8.33 µM | TRPV1-expressing cells, Fluo-8 calcium influx, capsaicin EC20 potentiation | actives 0.02% (n = 320,000) | AID 540277 | Q8NER1; in the data active = potentiation above about 80%; inconclusive = between about 30% and that limit; note: 0% is about no effect
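Fluo-8 calcium influx in TRPV1-expressing cells, kinetic read (ex 480/em 520 nm). Compound added and read 3 min for agonist activity, followed by capsaicin at EC20 final and 2 min further read for enhancement.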
uPA generation: blocks generation of uPA at the cell surface. cell surface uPA generation assay, qHTS. Potency, µM (series often up to 38.3 µM), for the others: top-dose activity change, negative = inhibition, most hits filed as inhibitors. actives 0.31% (n = 330,000); active = well fitted inhibition curve with a large enough effect; inconclusive = small, poorly fitted or top-dose-only effect; inactive = no such curve, though single readings can be large or run the other way; tested in mouse RAW 264.7 cells; note: potency is the fitted concentration of half-maximal effect; % is set by controls: 0 for no effect and ±100 for the full control effect; nearly all actives have a fitted effect of over 55% in size
RORgamma inh: inhibitors of mouse ROR gamma transcriptional activity. Drosophila S2 Gal4-RORgamma UAS-luciferase reporter, 20 h. Potency, µM (top dose mostly 53.6 µM), without a hit: at the highest dose activity change, negative = inhibition, actives largely listed as inhibitors. actives 5.4% (n = 310,000). AID 2551; note: potency is the fitted concentration of half-maximal effect; % is set by controls: 0 for no effect and ±100 for the full control effect; nearly all actives have a fitted effect of over 60% in size
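A Gal4/UAS one-hybrid system in insect cells: metallothionein-promoter Gal4–ROR gamma fusion plus Photinus luciferase reporter. Copper sulfate 700 uM final, 20 hr ambient incubation, luminescent detection after 10 min with reagent.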
The depositor's hits bear a star; u = inconclusive; x = not tested or not shown; [ ] = dose if it differs, or a comment. In the library only some 5.8% were active in any assay of this set; here they are far more common. Unless noted, calls come from the whole dose curve; as a rule, active = well fitted curve in the direction sought with a large enough effect; inconclusive = small, poorly fitted or top-dose-only effect, or another doubt; inactive = no such curve, though single readings can be large; an effect the other way counts as inactive or inconclusive.

SMILES	VP16 counter	TRPV1 agonist	TRPV1 PAM	uPA generation	RORgamma inh
C=CCn1c2ccccc2c(=O)c2cc(C#CC[C@@H](C)O)ccc21	x	20	-21	4µM*	x
CC(C)=CCC/C(C)=C/C=N/NC(=O)c1cccc([N+](=O)[O-])c1	1.4µM*	29	-16	1%	1.6µM*
O=c1c(-c2ccccc2)nc2cnc(N3CCOCC3)nc2n1C1CC1	2%	x	x	x	9%
CC(=O)Nc1ccc(S(=O)(=O)Nc2ccc3c(c2)OCCO3)cc1Cl	13µM*	-2	12	-7%	u
CC[C@H](C(=O)[C@H](C)[C@H](O)[C@H](C)CCc1ccc(C)c(O)c1C(=O)O)[C@H]1O[C@](CC)([C@@H]2CC[C@@](O)(CC)[C@H](C)O2)C[C@H]1C	6.3µM*	x	x	x	u
CSc1nnc(NC(=O)c2ccc(S(=O)(=O)N(C)C)cc2)s1	-5%	3	0	-7%	-1%
Cc1ccccc1C(OCC(O)CN1CCC(C(N)=O)CC1)c1ccccc1 (stereo unspecified)	11%	11	-42	0%	-6%
COc1ccccc1OCc1ccc(C(=O)N2N=C(C(F)F)CC2(O)C(F)F)o1 (stereo unspecified)	-6%	4	u	0%	-20%
CC(C(=O)N(C)C1CCS(=O)(=O)C1)N1C(=O)/C(=C/c2ccc(F)cc2)SC1=S (stereo unspecified)	16µM*	-7	19	u	-7%
COc1cccc(Cn2c(=O)c(-c3ccc(F)cc3)nc3cnc(N4CCNCC4)nc32)c1	-20%	x	x	x	-10%
O=C(CN1CCN(S(=O)(=O)c2ccccc2)CC1)NCc1ccccc1	x	-4	-5	-4%	x
O=C(O)c1ccccc1SC1CC(=O)N(c2ccc3c(c2)OCO3)C1=O (stereo unspecified)	u	2	5	0%	3.2µM*
CC(/C=C/C=C/c1ccccc1)=N\NC(=O)c1cccnc1	3.2µM*	-5	1	-2%	2.8µM*
CC(C)c1ccc(S(=O)(=O)/N=C2/C=C(Sc3ncn[nH]3)C(=O)c3ccccc32)cc1	-5%	2	-1	-19%	u
c1ccc2c(c1)OCC(CNc1ncnc3sccc13)O2 (stereo unspecified)	0.5µM*	20	-7	-3%	u
CN1/C(=C/C(=O)C2CC2)C(C)(C)c2ccccc21	u	16	-8	-12%	-6%
N#C/C(=C/c1ccc(N2CCCCCC2)o1)c1ccc(Cl)cc1	7.1µM*	-3	6	x	7.1µM*
CCC(=O)Nc1cnc(NC(=O)c2cccc(F)c2)cc1C	u	3	-8	3%	u
CCCn1c(-c2ccc(F)cc2)nc2c(NCCN3CCCCC3)nc(C)nc21	1%	x	x	x	4%
S=c1nc(NCc2cccc(Cl)c2)c2ccccc2[nH]1	8.9µM*	16	-8	6%	4µM*
OC(COc1ccccc1)CSc1ncn[nH]1 (stereo unspecified)	-18%	4	-3	x	11%
CCc1ccc(NC(=O)CNCc2ccc(OC)c(OC)c2)cc1	6%	85*	-17	-3%	-11%
CC(C)(C)C(=O)NC(=S)Nc1sc2c(c1C#N)CCCCC2	14µM*	-2	1	2%	7.1µM*
Cc1ccc(N=Nc2c(C)[nH]n(-c3ccccc3)c2=O)cc1Br	u	3	-9	6%	-1%
S=C(NCCCn1ccnc1)Nc1cccc(Cl)c1	3%	-4	14	-5%	0%
SMILES	VP16 counter	TRPV1 agonist	TRPV1 PAM	uPA generation	RORgamma inh
Cc1cc(C(=O)N/N=C/c2cccs2)n[nH]1	3%	6	4	-4%	17%
CC(C)(C)c1ccc(C(=O)NCC(=O)N2CCCC2)cc1	u	u	-30	-2%	21%
CCOC(=O)c1c(C)[nH]c(C(=O)OC/C(O)=C(\C#N)c2nc3ccccc3[nH]2)c1C	u	-3	15	2%	u
CCc1nnc(NC(=O)c2ccc(S(=O)(=O)N(CCOC)CCOC)cc2)s1	16%	0	-3	3%	1%
Cn1nnnc1Sc1ncnc2scc(-c3ccc(C(F)(F)F)cc3)c12	x	7	-2	u	x
O=C(NC(NC(=S)Nc1c(Cl)cccc1Cl)C(Cl)(Cl)Cl)c1cccc([N+](=O)[O-])c1 (stereo unspecified)	8.9µM*	-3	5	-5%	u
COC(=O)c1cccc(NC(=S)NCc2ccc(Cl)cc2)c1	4%[0.365 µM]	82*	6	2%	u
COc1ccc(NC(=S)NC(=O)c2ccc3c(c2)OCCO3)cc1	x	x	x	-3%	x
COc1ccc(NC(=S)Nc2ccccc2)c(OC)c1	u	1	-12	5%	13µM*
C[C@H](NC(=O)c1nc[nH]c1C(=O)NC(c1ccccc1)c1ccccc1)C(=O)OC(C)(C)C	4.5µM*	u	-8	1%	2.5µM*
CC1=C/C(=N\NC(=S)NCc2ccccc2)CC1	3.2µM*	16	3	0%	0.56µM*
CCNc1ncc2nc(-c3ccc(OC)cc3)c(=O)n(CCc3ccccc3)c2n1	6%	x	x	x	-17%
Cc1ccc(-c2c[n+]3c(n2-c2ccccc2)CCC3)cc1	u	1	27	-7%	u
CCCCn1c(=O)c2ccccc2n2c(=S)[nH]nc12	u	-2	4	x	10µM*
CCOc1ccc(/C=N/Nc2nc(C)cs2)c(O)c1	2.2µM*	-2	4	12%	1.4µM*
O=C(CC(Nc1cccc(Cl)c1Cl)C(=O)OCC(=O)c1cccs1)c1ccccc1 (stereo unspecified)	-10%	3	12	0%	20%
CCOc1ccc(C(=O)/C=C/c2ccc(SC)cc2)cc1	2%	1	-27	x	u
CCOC(=O)c1ccc2c(c1)nc(SCC(=O)c1ccco1)n2CC	11%	-1	-29	-8%	1%
CC(C)C1COC(c2cccn2Cc2ccccc2Cl)=N1 (stereo unspecified)	7%	1	-8	-1%	u
Cc1noc(C)c1-c1nc(Nc2ccc(F)cc2)c2ccccc2n1	1%	x	x	x	19%
O=C(CSCc1ccccc1)NNC(=S)Nc1cccc(Cl)c1Cl	u	3	10	1%	6.3µM*
CCN(CC)C(=S)SCC(=O)Nc1nc(=O)c2ccccc2s1	11µM*	0	3	-22%	u
C=CCNC(=S)Nc1nc2c(cc1C(=O)OCC)COC(C)(C)C2	-5%	-1	10	-3%	10µM*
O=C1N/C(=C\c2ccc(O)cc2)C(=O)c2ccccc21	10µM*	-1	11	x	u
COc1ccc(CCNC(=S)NC(=O)c2ccccc2)cc1C	u	29	7	-1%	10µM*
Cc1[nH]n(-c2ccccc2)c(=O)c1/C=N/NC(=O)COc1ccccc1[N+](=O)[O-]	0.63µM*	-5	18	u	0.45µM*
Clc1ccc(OCCN2CCN(c3ncnc4sccc34)CC2)cc1	0.63µM*	3	-47	-8%	u
COc1ccccc1OC[C@H](O)COC(N)=O	-5%[17 µM]	x	x	x	13%[2.98 µM]
CC1=C(C(=O)OCc2ccccc2)C(c2cccnc2)c2c(n(C)c(=O)n(C)c2=O)N1 (stereo unspecified)	-18%	-4	-9	-5%	-22%
O=C1OCCC1Sc1nnc(-c2ccc(Cl)cc2Cl)o1 (stereo unspecified)	u	x	x	-3%	7.9µM*
